{"source": "PubChem BioAssay (EPA / NIEHS)", "note": "Some structures have more than one record in an assay (separate samples or runs), and their calls can disagree. Calls of active or inactive are those of the source. How the source made its calls: active means hit-call score of the fitted dose curve at least 0.9, where 1 is the maximum; inactive means score below 0.9.", "data": [{"assay": "ATG_NF_kB_CIS: Attagene CIS-FACTORIAL HepG2 Assay for human Nuclear Factor Kappa B (NF-kB) (AID 2282991)", "conditions": "HepG2 Attagene cis-factorial NF-kB reporter mRNA; actives raise or lower the signal", "experimental": "ATG_CIS is a cell-based, multiplexed-readout assay that uses HepG2, a human liver cell line, with measurements taken at 24 hours after chemical dosing in a 24-well plate.ATG_NF_kB_CIS is one of 52 assay component(s) measured or calculated from the ATG_CIS assay. It is designed to make measurements of mRNA induction, a form of inducible reporter, as detected with fluorescence intensity signals by Reverse transcription polymerase chain reaction (RT-PCR) and Capillary electrophoresis technology.Data from the assay component ATG_NF_kB_CIS was analyzed into 1 assay endpoint. This assay endpoint, ATG_NF_kB_CIS, was analyzed with bidirectional fitting relative to DMSO as the negative control and baseline of activity. Using a type of inducible reporter, measures of mRNA for gain or loss-of-signal activity can be used to understand the reporter gene at the transcription factor-level as they relate to the gene NFKB1. Furthermore, this assay endpoint can be referred to as a primary readout, because this assay has produced multiple assay endpoints where this one serves a reporter gene function. To generalize the intended target to other relatable targets, this assay endpoint is annotated to the dna binding intended target family, where the subfamily is NF-kappa B.\nHuman liver HepG2 cells are transiently transfected with multiple reporter transcription units (MRTUs) in 6-well plates using FuGene 6 reagent (Roche; 3 ml FuGene/1 mg DNA). The MRTU constructs are regulated by a cis-regulating element (promoter). […] A major difference between the CIS and TRANS system is that in CIS activities of endogenous TFs are measured, whereas the TRANS assay evaluates changes in activities of exogenous, chimeric NR-Gal4 proteins. […] At the end of 24 hour incubation, total RNA was isolated using TriZol reagent (Invitrogen). The isolated RNA is then reverse-transcribed using oligo(dT) primer and Mo-MLV reverse transcriptase (Invitrogen) with DNAse I (Ambion) treatment for 30 min. The one-tenth of the produced cDNA was amplified by PCR using Taq DNA polymerase (Invitrogen) and two reporter sequence-specific primers. The PCR products were fluorescently labeled by primer extension with 6-arboxyfluorescein (6-FAM) 5'-labeled reporter sequence-specific primer (2 min at 95 C, 20 s at 68 C and 10 min at 72 C) and these products were digested with 5U of HpaI (New England Biolabs) for 2h at 37 C. The fragments were purified using Qiaquick PCR columns (Qiagen), analyzed on an ABI 3130xL genetic analyzer (Applied Biosystems) with peak positions identified by using a set of X-rhodamine (ROX)-labeled MapMarker1000 molecular weight standards (BioVentures). The raw capillary electrophoresis data was processed using Attagraph software (Attagene).", "values": [{"smiles": "OCc1ccccc1", "outcome": "inactive"}, {"smiles": "FC(F)=C(F)C(F)(F)C(F)(F)C(F)(F)C(F)(F)C(F)(F)C(F)(F)F", "outcome": "inactive"}, {"smiles": "O=C(O)c1cccc(C[C@@H]2COc3ccc(OCc4nc5cc(F)ccc5s4)cc3[C@@H]2O)c1", "AC50": "100 µM (active)"}, {"smiles": "Cn1cc[nH]c1=S", "outcome": "inactive"}, {"smiles": "FC(F)(F)COC(OCC(F)(F)F)OCC(F)(F)F", "outcome": "inactive"}, {"smiles": "CCCCCCCCCC", "outcome": "inactive"}, {"smiles": "CCc1ccc(O)c(C(C)(C)C)c1", "outcome": "inactive"}, {"smiles": "OCCC(F)(F)C(F)(F)C(F)(F)C(F)(F)F", "outcome": "inactive"}, {"smiles": "OC(CCl)CCl", "outcome": "inactive"}, {"smiles": "OCc1c[nH]c2ccccc12", "outcome": "inactive", "AC50": "25.5 µM (active)"}, {"smiles": "c1ccc2cc3ccccc3cc2c1", "outcome": "inactive"}, {"smiles": "O=S(=O)(O)c1ccc(N=Nc2c(O)ccc3cc(S(=O)(=O)O)ccc23)cc1", "outcome": "inactive"}, {"smiles": "c1ccc2c(c1)-c1cccc3c1c-2cc1ccccc13", "outcome": "inactive"}, {"smiles": "NC(=O)N(O)[C@@H]1COc2cc(OCc3ccccc3)ccc21", "outcome": "inactive"}, {"smiles": "CCCOc1ccc(S(=O)(=O)N2CCN(CC)CC2)cc1-c1nc2c(CC)n(Cc3ccccn3)nc2c(=O)[nH]1", "AC50": "51 µM (active)"}, {"smiles": "NC(N)=O", "outcome": "inactive"}, {"smiles": "NNC(=O)c1ccncc1", "outcome": "inactive"}, {"smiles": "CCCCCOC(C)=O", "outcome": "inactive"}, {"smiles": "FC(F)(F)C(F)(F)C(F)(F)C(F)(F)C(F)(F)C(F)(F)I", "outcome": "inactive"}, {"smiles": "O=C(Cl)C(F)(F)C(F)(F)C(F)(F)C(=O)Cl", "outcome": "inactive"}, {"smiles": "CC(C)CCCCCCOC(=O)C1CCCCC1C(=O)OCCCCCCC(C)C", "note": "(stereo not given)", "outcome": "inactive"}, {"smiles": "COS(C)(=O)=O", "outcome": "inactive"}, {"smiles": "CC(=O)c1ccccc1", "outcome": "inactive"}, {"smiles": "C[Si](C)(C)C(F)(F)C(F)(F)C(F)(F)F", "outcome": "inactive"}, {"smiles": "S=P(N1CC1)(N1CC1)N1CC1", "outcome": "inactive"}, {"smiles": "NCC(F)(F)C(F)(F)C(F)(F)C(F)(F)F", "outcome": "inactive"}, {"smiles": "O=C(NO)C1(NS(=O)(=O)c2ccc(Oc3ccc(F)cc3)cc2)CCOCC1", "outcome": "inactive"}, {"smiles": "Cc1ccc(S(=O)(=O)NC(=O)NN2CCCCCC2)cc1", "outcome": "inactive"}, {"smiles": "CC(C)CC(C)O", "note": "(stereo not given)", "outcome": "inactive"}, {"smiles": "CCCC(CCC)C(=O)O", "outcome": "inactive"}, {"smiles": "COc1cc(C(C)C)c2c(c1)S(=O)(=O)N(COc1cc(=O)n3cccc(OCCN4CCCCC4)c3n1)C2=O", "AC50": "10.3 µM (active)"}, {"smiles": "O=C(O)[C@H](O)[C@@H](O)C(=O)O", "outcome": "inactive"}, {"smiles": "NC(=O)NN=Cc1ccc([N+](=O)[O-])o1", "outcome": "inactive"}, {"smiles": "CCCCN1C(=O)[C@@H]([C@H](O)C2CCCCC2)NC(=O)C12CCN(Cc1ccc(Oc3ccc(C(=O)O)cc3)cc1)CC2", "AC50": "53.4 µM (active)"}, {"smiles": "O=C(O)c1ccc2c(c1)nc(C(=O)NC1CCN(C3CC3)CC1)n2Cc1cc(-c2ccc(Cl)s2)on1", "outcome": "inactive"}, {"smiles": "Cn1c(=O)c2[nH]cnc2n(C)c1=O", "outcome": "inactive"}, {"smiles": "O=C(N[C@H](CO)[C@H](O)c1ccc([N+](=O)[O-])cc1)C(Cl)Cl", "outcome": "inactive"}, {"smiles": "CCCCCCCCCCCCCCO", "outcome": "inactive"}, {"smiles": "CCCCCCCC/C=C\\CCCCCCCC(=O)OC[C@@H](O)[C@H]1OC[C@H](O)[C@H]1O", "outcome": "inactive"}]}]}
